Assay results from PubChem BioAssay (Tox21).
Where “and” joins values, the source holds several entries; their conditions need not be identical. Equal entries are not always repeated. Inconclusive results are not listed. Some compounds were tested as several samples or in several runs, with calls that do not always agree. Calls of active or inactive are those of the source. Calls come from the whole dose curve; as a rule, active = well fitted curve in the direction sought with a large enough effect in the repeat runs; inconclusive = weak or mixed curves; inactive = no such curve, though single readings can be large; an effect the other way counts as inactive or inconclusive.

Legend:
[1] = qHTS RealTime-Glo MT Cell Viability Assay in HEK293 cells - 40 hour (AID 1224874); conditions: RealTime-Glo luminescence; max response: stronger effect = lower value; note: nearly all actives have a fitted effect of over 50% in size; note: potency is the fitted concentration of half-maximal effect
How it was run: (§1)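 HEK293 + NanoLuc + prosubstrate, 600 cells/well; 5 h, 37 C/5% CO2; compound 23 nL in DMSO by pintool; 37 C; luminescence read at 0, 8, 16, 24, 32 and 40 h time points.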

[2] = A CellTox Green Cytotoxicity Assay to monitor cytotoxicity in HEK293 cells - 24 hour (AID 1224875); note: series mostly up to about 77 µM; nearly all actives have a fitted effect of over 45% in size
How it was run: (§2)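 Tox21 screen in HEK293: membrane-impermeant cyanine dye fluoresces on binding dead-cell DNA; compound pinned 5 h post-seeding, plates held at 37 C, signal read repeatedly through 40 h.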

[3] = A CellTox Green Cytotoxicity Assay to monitor cytotoxicity in HepG2 cells - 16 hour (AID 1224876); note: nearly all actives have a fitted effect of over 45% in size; note: potency is the fitted concentration of half-maximal effect
How it was run: (§3)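 Measurements at 0, 8, 16, 24, 32 and 40 h of treatment captured CellTox Green fluorescence in HepG2 cells that had been co-plated with reagent and preincubated 5 h at 37 C/5% CO2.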

[4] = qHTS RealTime-Glo MT Cell Viability Assay in HepG2 cells - 32 hour (AID 1224877); note: nearly all actives have a fitted effect of over 55% in size
How it was run: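 Tox21 10K library screened in qHTS format on HepG2 cells carrying RealTime-Glo reagents. Compounds were added after a 5 h preincubation, and the luminescent signal from continuous culture was measured repeatedly during 40 h treatment.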

[5] = A CellTox Green Cytotoxicity Assay to monitor cytotoxicity in HepG2 cells - 40 hour (AID 1224879); note: nearly all actives have a fitted effect of over 40% in size; note: potency is the fitted concentration of half-maximal effect
How it was run: as §3

[6] = qHTS RealTime-Glo MT Cell Viability Assay in HEK293 cells - 0 hour (AID 1224880); note: top concentration of the series differs between compounds; nearly all actives have a fitted effect of over 45% in size
How it was run: as §1

[7] = A CellTox Green Cytotoxicity Assay to monitor cytotoxicity in HEK293 cells - 32 hour (AID 1224881); note: nearly all actives have a fitted effect of over 40% in size; note: potency is the fitted concentration of half-maximal effect
How it was run: as §2

[8] = A CellTox Green Cytotoxicity Assay to monitor cytotoxicity in HepG2 cells - 0 hour (AID 1224882); note: nearly all actives have a fitted effect of over 35% in size; note: potency is the fitted concentration of half-maximal effect
How it was run: as §3

[9] = A CellTox Green Cytotoxicity Assay to monitor cytotoxicity in HepG2 cells - 32 hour (AID 1224883); note: nearly all actives have a fitted effect of over 50% in size; note: potency is the fitted concentration of half-maximal effect
How it was run: as §3

[10] = A CellTox Green Cytotoxicity Assay to monitor cytotoxicity in HepG2 cells - 24 hour (AID 1224878); note: nearly all actives have a fitted effect of over 45% in size; note: potency is the fitted concentration of half-maximal effect
How it was run: as §3
% is set by controls: 0 for no effect and ±100 for the full control effect.

O=c1[nH]c2ccccc2c(=O)o1
inactive: max response [1] -0.172% | Potency [2] | Potency [3] | outcome [4] | Potency [5] | outcome [6] | Potency [7] | Potency [8] | Potency [9]

C=C(C)CCl
inactive: max response [1] 0.792% and 2.61% | Potency [3] | outcome [4] | Potency [10] | Potency [5] | outcome [6] | Potency [7] | Potency [8] | Potency [9]

O=NN1CCCCCCC1
inactive: max response [1] 6.51% and -7.12% | Potency [3] | outcome [4] | Potency [10] | Potency [5] | outcome [6] | Potency [7] | Potency [8] | Potency [9]

CC(C)C1(C)N=C(c2nc3ccccc3cc2C(=O)O)NC1=O (stereo not drawn)
inactive: max response [1] 4.12% and 2.1% | Potency [3] | outcome [4] | Potency [10] | Potency [5] | outcome [6] | Potency [7] | Potency [8] | Potency [9]

COCCl
inactive: max response [1] -4.66% and 2.93% | Potency [2] | Potency [3] | outcome [4] | Potency [5] | Potency [7] | Potency [8] | Potency [9]

Nc1ccc(Cc2ccc(N)cc2)cc1
inactive: max response [1] -10.2% | Potency [3] | outcome [4] | Potency [10] | Potency [5] | outcome [6] | Potency [7] | Potency [8] | Potency [9]

OC(O)C(Cl)(Cl)Cl
inactive: max response [1] -9.37% and 5.84% | Potency [2] | Potency [3] | outcome [4] | Potency [5] | outcome [6] | Potency [7] | Potency [8] | Potency [9]

Cc1ccc(N)cc1Cl
inactive: max response [1] -5.66% and 1.08% | Potency [2] | Potency [3] | outcome [4] | Potency [5] | outcome [6] | Potency [7] | Potency [8] | Potency [9]

CCCCCOC(=O)c1ccccc1C(=O)OCCCCC
inactive: max response [1] -11.1% and -2.4% | Potency [2] | Potency [3] | outcome [4] | Potency [10] | Potency [5] | Potency [7] | Potency [8] | Potency [9]

Oc1ccccc1Cl
inactive: max response [1] 9.22% and 18.7% | Potency [2] | Potency [3] | outcome [4] | Potency [5] | outcome [6] | Potency [7] | Potency [8] | Potency [9]

CC(Oc1ccc(Cl)cc1Cl)C(=O)O (stereo not drawn)
inactive: max response [1] -2.47% | Potency [2] | Potency [3] | outcome [4] | Potency [10] | Potency [5] | Potency [7] | Potency [8] | Potency [9]

CCN(CC)CCO
inactive: max response [1] 2.53% and -12.7% | Potency [3] | outcome [4] | Potency [10] | Potency [5] | outcome [6] | Potency [7] | Potency [8] | Potency [9]

C=CCO
inactive: max response [1] 4.57% and 0.311% | outcome [4] | outcome [6]
inactive and 38.9 µM (active): Potency [7] | Potency [8]
inactive and 24.5 µM (active): Potency [3] | Potency [10] | Potency [5] | Potency [9]

O=c1n(Cl)c(=O)n(Cl)c(=O)n1Cl
inactive: max response [1] 1.37% and 3.54% | Potency [2] | Potency [3] | outcome [4] | Potency [5] | outcome [6] | Potency [7] | Potency [8] | Potency [9]

Cc1cccc([N+](=O)[O-])c1
inactive: max response [1] 1.89% and 2.13% | Potency [2] | Potency [3] | outcome [4] | Potency [5] | outcome [6] | Potency [7] | Potency [8] | Potency [9]

CCOP(OCC)OCC
inactive: max response [1] 7.3% and 7.34% | Potency [2] | Potency [3] | outcome [4] | Potency [5] | outcome [6] | Potency [7] | Potency [8] | Potency [9]

Clc1ccc(Cl)cc1
inactive: max response [1] 6.61% and 0.839% | Potency [2] | Potency [3] | outcome [4] | Potency [5] | outcome [6] | Potency [7] | Potency [8] | Potency [9]

O=c1[nH]c(=O)[nH]c(=O)[nH]1
inactive: max response [1] 1.39% and 0.958% | Potency [2] | Potency [3] | outcome [4] | Potency [5] | Potency [7] | Potency [8] | Potency [9]

CC(Br)C(=O)O (stereo not drawn)
inactive: max response [1] 0.901% and -24.8% | Potency [3] | outcome [4] | Potency [10] | Potency [5] | outcome [6] | Potency [7] | Potency [8] | Potency [9]

Cc1cc(Cl)ccc1O
inactive: max response [1] 4.2% and 2.39% | Potency [2] | Potency [3] | outcome [4] | Potency [5] | Potency [7] | Potency [8] | Potency [9]

c1ccc(OP(Oc2ccccc2)Oc2ccccc2)cc1
inactive: max response [1] 4.65% and 9.76% | Potency [2] | Potency [3] | outcome [4] | Potency [5] | outcome [6] | Potency [7] | Potency [8] | Potency [9]

NCCc1ccc(O)cc1
inactive: max response [1] -18.4% and 1.96% | Potency [2] | Potency [3] | outcome [4] | Potency [5] | outcome [6] | Potency [7] | Potency [8] | Potency [9]

CCC[N+](=O)[O-]
21.5 µM (active) and inactive: Potency [9]
24.1 µM (active) and inactive: Potency [5]
inactive: max response [1] 7.7% | Potency [2] | Potency [3] | outcome [4] | Potency [7] | Potency [8]

Clc1ccccc1Cl
inactive: max response [1] 2.45% and -10.4% | Potency [3] | outcome [4] | Potency [10] | outcome [6] | Potency [7] | Potency [8] | Potency [9]
inactive and 54.9 µM (active): Potency [5]

CCC12COCN1COC2
inactive: max response [1] 1.37% and 3.08% | Potency [3] | outcome [4] | Potency [10] | Potency [5] | outcome [6] | Potency [7] | Potency [8] | Potency [9]

[O-][Cl+2]([O-])O
inactive: max response [1] 11.8% and -2.78% | Potency [2] | Potency [3] | outcome [4] | Potency [5] | outcome [6] | Potency [7] | Potency [8] | Potency [9]

CC(C)=C[C@@H]1[C@@H](C(=O)OCc2coc(Cc3ccccc3)c2)C1(C)C
inactive: max response [1] -1.11% and 8.33% | Potency [3] | outcome [4] | Potency [10] | Potency [5] | outcome [6] | Potency [7] | Potency [8] | Potency [9]

CN1C(=O)CN=C(c2ccccc2)c2cc(Cl)ccc21
inactive: max response [1] -22% | Potency [2] | Potency [3] | outcome [4] | Potency [10] | Potency [5] | Potency [7] | Potency [8] | Potency [9]

CCCCN(CC)C(=O)SCCC
inactive: max response [1] 0.284% | Potency [2] | Potency [3] | outcome [4] | Potency [5] | outcome [6] | Potency [7] | Potency [8] | Potency [9]

CC(C)OC(=O)Nc1ccccc1
inactive: max response [1] 1.67% and 0.253% | Potency [2] | Potency [3] | outcome [4] | Potency [5] | Potency [7] | Potency [8] | Potency [9]

CC(=O)C=C(C)C
inactive: max response [1] 1.7% and 8.25% | Potency [3] | outcome [4] | Potency [10] | Potency [5] | outcome [6] | Potency [7] | Potency [8] | Potency [9]

CCCCCCCCCl
inactive: max response [1] 2.47% and 5.32% | Potency [3] | outcome [4] | Potency [10] | Potency [5] | Potency [7] | Potency [8] | Potency [9]

CCCN(CCC)N=O
inactive: max response [1] -0.648% and 5.21% | Potency [3] | outcome [4] | Potency [5] | Potency [7] | Potency [8] | Potency [9]

CCNc1nc(NC(C)C)nc(SC)n1
inactive: max response [1] -1.45% | Potency [3] | outcome [4] | Potency [5] | Potency [7] | Potency [8] | Potency [9]

CCNc1nc(NC(C)(C)C)nc(SC)n1
active: Potency [1] 27.2 µM
inactive: Potency [3] | outcome [4] | Potency [10] | Potency [5] | Potency [7] | Potency [8] | Potency [9]

O=Cc1cccc(Oc2ccccc2)c1
inactive: max response [1] -18.5% and 0.95% | Potency [3] | outcome [4] | Potency [5] | outcome [6] | Potency [7] | Potency [8] | Potency [9]

Nc1ccc(Br)cc1
inactive: max response [1] -1.58% and -21.4% | Potency [3] | outcome [4] | Potency [5] | outcome [6] | Potency [7] | Potency [8] | Potency [9]

Cc1cc(-c2cc(C)c(N)c(C)c2)cc(C)c1N
inactive: max response [1] -25.8% and -12.6% | Potency [3] | outcome [4] | Potency [5] | outcome [6] | Potency [7] | Potency [8] | Potency [9]

CCC(C)(CC)c1cc(NC(=O)c2c(OC)cccc2OC)on1
inactive: Potency [2] | Potency [3] | outcome [4] | Potency [10] | Potency [5] | outcome [6] | Potency [7] | Potency [8] | Potency [9]

CC(C)NC(=O)N1CC(=O)N(c2cc(Cl)cc(Cl)c2)C1=O
inactive: Potency [2] | Potency [3] | outcome [4] | Potency [10] | Potency [5] | Potency [7] | Potency [8] | Potency [9]

CC(C)(C)C(O)(CCc1ccc(Cl)cc1)Cn1cncn1 (stereo not drawn)
active: Potency [1] 44.2 µM and 54.9 µM
inactive: Potency [3] | outcome [4] | outcome [6] | Potency [7] | Potency [8]

CCCC1COC(Cn2cncn2)(c2ccc(Cl)cc2Cl)O1 (stereo not drawn)
active: Potency [1] 25 µM and 21.9 µM
inactive: Potency [3] | outcome [4] | Potency [10] | outcome [6] | Potency [8]
49.9 µM (active) and inactive: Potency [7]

CC(C)(Cl)Cl
inactive: max response [1] 0.337% and 2.87% | Potency [3] | outcome [4] | Potency [10] | Potency [5] | outcome [6] | Potency [7] | Potency [8] | Potency [9]

O=S(=O)(c1ccc(Cl)cc1)c1cc(Cl)c(Cl)cc1Cl
inactive: Potency [3] | outcome [4] | Potency [10] | Potency [5] | outcome [6] | Potency [7] | Potency [8] | Potency [9]

c1cc2c3c(cccc3c1)CC2
inactive: max response [1] 0.321% and -19.1% | Potency [3] | outcome [4] | Potency [10] | Potency [5] | Potency [8] | Potency [9]
inactive and 49 µM (active): Potency [7]

O=C1CCCN1
inactive: max response [1] 1.24% and -5.73% | Potency [3] | outcome [4] | Potency [5] | Potency [7] | Potency [8] | Potency [9]

CCCN(CCC)c1c([N+](=O)[O-])cc(C(F)(F)F)cc1[N+](=O)[O-]
1.55 µM (active) and inactive: Potency [7]
inactive: max response [1] -12.8% and 1.59% | Potency [3] | outcome [4] | Potency [5] | outcome [6] | Potency [8] | Potency [9]
